Screens from PubChem BioAssay.
CXXC DNA block: qHTS Fluorescence Polarization Assay for Inhibitors of MLL CXXC domain - DNA interaction | Histone-lysine N-methyltransferase 2A (Homo sapiens), Q03164 | MLL-CXXC / FITC-HOXA9 DNA fluorescence polarization | Potency, µM (series often up to 115 µM), for the others: at the top dose activity change, negative = inhibition, most hits filed as inhibitors | 290,000 compounds, 0.037% hits | AID 2662, 2010; active means well fitted inhibition curve with a large enough effect in the polarisation, with a control signal flat, not every such curve was filed as active; inconclusive means small, poorly fitted or top-dose-only effect, or effect the other way, or a change in a side signal; inactive means no such curve, though single readings can be large or run the other way; the % refers to the polarisation; further: potency means the concentration at half of the fitted maximal effect
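Fluorescence polarization: 7 uM MLL-CXXC (stock) preincubated 5 min with compounds, then 50 nM fluorescein-HOX-A9 DNA (stock) added; 30 min ambient. Buffer 50 mM Tris-HCl pH 7.5, 50 mM NaCl, 1 mM DTT, 0.05% BSA.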
Epigenetic derep: Quantitative High-Throughput Screen for Regulators of Epigenetic Control. murine LDR cells, GFP reporter derepression, 30 h. Potency, µM (series often up to 53.9 µM), for inactives: at the highest dose GFP activation, usual class: activators. 280,000 compounds, 0.2% hits. AID 1865, 2009; active means well fitted activation curve with a large enough effect; inconclusive means small, poorly fitted or top-dose-only effect; further: potency means the concentration at half of the fitted maximal effect; % of control where 0% means no effect; nearly all actives have a fitted effect of over 60% in size
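Murine LDR cells bearing a silenced CMV-driven GFP reporter were exposed to compound for 30 h at 37 C. After PBS washes, GFP-positive cells (20-120 um objects) counted by laser-scanning microplate cytometry.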
PINK1 modulator: A Quantitative High throughput Screen to Identify Chemical Modulators of PINK1 Expression | PINK1 immunofluorescence, high-content cytometry, 24 h | Potency, µM (top dose mostly 76.6 µM), without a hit: at the top dose activation (PINK1 increase), actives largely listed as activators | 410,000 compounds, 0.2% hits | AID 624263, 2012; active means well fitted activation curve with a large enough effect; inconclusive means small, poorly fitted or top-dose-only effect; cell line not stated here; further: potency means the concentration at half of the fitted maximal effect; % of control where 0% means no effect; nearly all actives have a fitted effect of over 65% in size
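Stable cell line, 250 cells/well, 12 h attachment; compounds pinned at 5 concentrations, 24 h; CCCP control. Fixed with nuclear dye, primary antibodies 12 h at 10 degrees C, secondary plus cell stain; laser-scanning cytometer read.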
Menin-MLL FL inh: qHTS Assay for Inhibitors Targeting the Menin-MLL Interaction in MLL Related Leukemias: Competition With Fluorescein Labeled MLL-derived Peptide | Fluorescence polarization, fluorescein-MLL peptide displacement from menin | FP activity change, % at 61.4 µM | 290,000 tested, under 10 active | AID 1766, 2009; active means well fitted curve in the direction sought with a large enough effect in the polarisation, not every such curve was filed as active; inconclusive means small, poorly fitted or top-dose-only effect, or effect the other way, or a change in a side signal; inactive means no such curve, though single readings can be large or run the other way; the % refers to the polarisation; further: % of control where 0% means no effect
ClpP mod: qHTS Assay for Activators of ClpP; purified B. subtilis ClpP, FRET peptide cleavage, 20 min; Potency, µM (highest dose often 57.5 µM), for inactives: top-dose activity change, negative = active; 340,000 compounds, 1.9% hits; active means well fitted falling curve with a large enough effect; inconclusive means small, poorly fitted or top-dose-only effect; inactive means no such curve, though single readings can be large or run the other way; further: potency means the concentration at half of the fitted maximal effect; the source files actives as falling curves though it sought activators and does not explain the sign; nearly all actives have a fitted effect of over 65% in size
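Purified B. subtilis ClpP, 10 microg/mL final in Tris/HCl pH8 with KCl, BSA, glycerol and Tween-20, cleaved an Abz/nitrotyrosine-quenched decapeptide. Fluorescence (ex 320, em 430) was read at 0 and 20 min at room temperature. Delta was normalized to 5.8 microM ADEP and DMSO/no-enzyme controls.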
Menin-MLL TR inh: qHTS Assay for Inhibitors Targeting the Menin-MLL Interaction in MLL Related Leukemias: Competition With Texas Red Labeled MLL-derived Mutant Peptide; O00255; 270,000 compounds, 0.23% hits; Potency, µM (doses to about 61.6 µM), for the others: top-dose FP activity change, negative = inhibition, actives largely listed as inhibitors; Menin + Texas Red MLL mutant peptide, fluorescence polarization; active means well fitted inhibition curve with a large enough effect in the polarisation, with a control signal flat, not every such curve was filed as active; inconclusive means small, poorly fitted or top-dose-only effect, or effect the other way, or a change in a side signal; inactive means no such curve, though single readings can be large or run the other way; the % refers to the polarisation; further: potency means the concentration at half of the fitted maximal effect; % of control where 0% means no effect
Target sequence (O00255 whole entry, looked up): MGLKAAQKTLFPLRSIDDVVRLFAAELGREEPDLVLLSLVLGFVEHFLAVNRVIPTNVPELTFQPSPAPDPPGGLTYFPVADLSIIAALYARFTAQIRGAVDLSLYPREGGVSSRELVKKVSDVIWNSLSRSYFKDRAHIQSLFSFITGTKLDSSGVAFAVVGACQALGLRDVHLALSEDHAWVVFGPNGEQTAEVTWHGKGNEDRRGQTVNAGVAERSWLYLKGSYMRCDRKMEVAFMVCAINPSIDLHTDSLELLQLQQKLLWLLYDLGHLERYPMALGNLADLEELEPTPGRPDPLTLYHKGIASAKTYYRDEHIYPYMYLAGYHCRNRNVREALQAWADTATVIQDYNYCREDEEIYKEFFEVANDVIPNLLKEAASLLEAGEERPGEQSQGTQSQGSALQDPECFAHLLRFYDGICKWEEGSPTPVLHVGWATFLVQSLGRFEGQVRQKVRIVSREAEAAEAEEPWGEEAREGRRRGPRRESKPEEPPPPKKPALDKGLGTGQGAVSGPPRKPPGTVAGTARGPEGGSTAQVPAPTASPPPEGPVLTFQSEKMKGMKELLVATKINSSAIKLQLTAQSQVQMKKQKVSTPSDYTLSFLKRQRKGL
Starred values were filed as active, the others as inactive; ? = inconclusive; nt = no result given; ! = a repeat was not active; [ ] = another dose, or the depositor's remark. Shown are actives, neighbours in structure and some others; about 1.9% of the full set was active somewhere.

SMILES	CXXC DNA block	Epigenetic derep	PINK1 modulator	Menin-MLL FL inh	ClpP mod	Menin-MLL TR inh
Cc1cc(CNC(=O)c2cnn(-c3ncc4c(n3)-c3ccccc3CC4)c2C2CC2)on1	nt	nt	2%	nt	nt	nt
CC(=O)c1ccc(F)c(-c2cc(C)cc3c2OC(CNC(=O)C[C@@H]2C[C@@H](C)NC(=S)N2)C3)c1 (some centres not stated)	nt	nt	0%	nt	nt	nt
CC(=O)Nc1ccccc1-c1nc(CNC(=O)c2ccc(C)cc2)c(C)o1	nt	nt	0%	nt	nt	nt
COc1ccc(-c2nc3cc(C)ccc3cc2CN(C(=O)c2cc(C)nn2C)C2CC2)cc1OC	nt	nt	0%	nt	nt	nt
CC(C)C(=O)N[C@@H]1CCCN1C(=O)/C=C\c1ccccc1	nt	0%[10.1 µM]	nt	-1[11.7 µM]	nt	-3%[11.7 µM]
Cc1cc(N(C)C)cc(C)c1/C=C/c1cc[n+](C)c2ccccc12	nt	nt	nt	nt	-18%	nt
Cc1onc(-c2ccccc2)c1C(N)=O	3%	2%	-1%	-1	-1%	?
CCc1ccc(N(CC(=O)NC2CCCCC2)C(=O)CCC(=O)Nc2ccccn2)cc1	6%	nt	6%	-2	16µM*	-15%
Cc1ccc(C(=O)OCC(=O)Nc2ccc(N3CCOCC3)cc2)cc1	nt	nt	?	nt	32µM*	nt
O=C(c1ccc(Cl)cc1)c1cnc(-c2ccccc2)s1	-2%	0%	1%	3	20µM*	nt
COCCNC(=S)NCCCNc1nc2cc3c(cc2cc1C#N)OCO3	2%	-8%	6%[38.3 µM]	-2	14µM*	-17%
CCCCC1(CC(=O)OC)C(=O)N(c2ccccc2)N(c2ccccc2)C1=O	-3%	1%	1%	7	28µM*	-12%
COc1ccc(-c2c(-c3ccccc3OC)sc3ccccc23)cc1OC	-3%	nt	0%	3	28µM*	15%
CCOC(=O)c1ccccc1NC(=O)N(C)CCc1c(C)nn(CC)c1C	nt	-2%	1%	nt	-25%	nt
COc1cc(SC#N)ccc1N=Cc1c(C)[nH]n(-c2ccc(C)cc2C)c1=O	?	1%	0%	?	?	?
COc1cccc(C2(CC(=O)N3CCCOc4c(cccc4OC)C3)CC(=O)N(C)C2=O)c1 (configuration not stated)	nt	nt	-1%	nt	nt	nt
COc1cc(=O)n2c(c1C(=O)NC(C)c1ccco1)CCN(Cc1ccccc1Cl)CC2 (configuration not stated)	nt	nt	-1%	nt	nt	nt
CC1(C)CC(=O)c2c(-c3cccs3)n[nH]c2C1	11%	-7%	nt	-1	25µM*	-5%
CN1/C(=C\C=C(C#N)C#N)C(C)(C)c2ccccc21	?	25µM*	5%	?	-2%	?
CC1CCCCN1CCNC(=O)c1ccc(Cn2c(SCc3ccccc3)nc3cccnc32)cc1 (configuration not stated)	nt	0%	-1%	nt	25µM*	nt
COc1cccc(CNC(=O)c2ccc3c(c2)c(C)c(C)n3Cc2ccccc2)c1	nt	-3%	0%	nt	?	nt
O=C1Cc2cccc3cccc1c23	2%	0%	nt	4	22µM*	0%
Cc1ccc(CN(Cc2cc3cc4c(cc3[nH]c2=O)OCCO4)Cc2nnnn2Cc2ccco2)cc1	11%	0%	-3%[38.3 µM]	?	32µM*	?
CCc1nc(N)c(C#N)c(-c2ccccc2OC)c1C	7%	-1%	0%	4	28µM*	-17%
COc1ccc(-n2ccc(-c3sc(NCc4cc(OC)c5c(c4)OCO5)nc3C)n2)cc1	nt	nt	0%	nt	nt	nt
SMILES	CXXC DNA block	Epigenetic derep	PINK1 modulator	Menin-MLL FL inh	ClpP mod	Menin-MLL TR inh
CN(C)c1ccnc(-n2cccc2/C=N/OCc2ccccc2)c1C#N	0%	0%	1%	7	14µM*	-6%
CCn1cc2nc(SCc3cccc(C(F)(F)F)c3)n(Cc3ccc(Cl)cc3)c(=O)c2n1	nt	-3%	2%	nt	-2%	nt
Cc1nn(C)c(C)c1-c1c(C#N)c(N)nc2c1CCCCCC2	-2%	-1%	-2%	1	1.3µM*	-12%
N#Cc1cc(-c2ccccc2)c[nH]c1=O	2%	-1%	-3%	-1	7.9µM*	3%
O=c1[nH]c2ccccc2c2ccccc12	-5%	-1%	1%	-1	-23%	?
Clc1cccc(Cl)c1CO/N=C/c1c(-c2ccccc2)nc2n1CCS2	0%	-1%	nt	-1	25µM*	nt
Cc1ccc(CNC(=O)Cn2c(=O)ccc3cc(S(=O)(=O)N4CCC(C)CC4)ccc32)cc1	nt	0%	-5%	nt	-12%	nt
O=C(CSc1nnc(-c2cccnc2)n1CCN1CCCCC1)Nc1cccc(Cl)c1	-2%	-1%	1%	-4	16µM*	-6%
C=CCn1c(=O)c2ccc(C(=O)NCc3ccccc3)cc2n(Cc2ccc(Cl)cc2)c1=O	-1%	2%	7%	6	9%	-5%
CCn1c(-c2ccccc2F)nc2cc(NC(C)=O)cc(C(=O)N3CCCC3c3nccs3)c21 (configuration not stated)	nt	nt	-1%	nt	nt	nt
COC1CC(=O)C2OC(c3ccccc3)OCC2O1 (configuration not stated)	nt	nt	-1%	nt	0%	nt
COc1ccc(C2=NOC(C(=O)NCc3ccc(F)cc3)C2)cc1OC (configuration not stated)	0%	-6%	2.8µM*	2	-1%	0%
CC(/C=C/C=C(\C)C(=O)O[C@@H]1O[C@H](CO[C@@H]2O[C@H](CO)[C@@H](O)[C@H](O)[C@H]2O)[C@@H](O)[C@H](O)[C@H]1O)=C\C=C\C=C(C)\C=C\C=C(/C)C(=O)O[C@@H]1O[C@H](CO[C@@H]2O[C@H](CO)[C@@H](O)[C@H](O)[C@H]2O)[C@@H](O)[C@H](O)[C@H]1O	2%	nt	nt	2	nt	-2%
O=C(Nc1ccc2nc(-c3ccccc3)[nH]c2c1)c1ccco1	3%	-3%	8%	3	28µM*	-1%
Cc1cc(OCC(=O)Nc2cccc(-c3nc4ccccc4o3)c2C)cc(C)c1Cl	nt	nt	0%	nt	?	nt
Cc1cccn2c(=O)c(/C=C(\C#N)c3nc4ccccc4s3)c(Oc3ccc(Br)cc3)nc12	nt	0%	4%	nt	?	nt
COc1ccc2c(c1)c1c(c(=O)n(Cc3ccccc3)c(=O)n1CC(=O)Nc1ccccc1OC)n2C	nt	4%	1%	nt	20µM*	nt
CCN(CC)CCCNC(=O)CCC(=O)NNc1nc2ccccc2c2nc(C)nn12	5%	5%	-2%	-3	-4%	-1%
COc1cccc(-c2nn(C)c3sc(C(=O)NCc4ccc(C)cc4)cc23)c1	19%	0%	2%	2	20µM*!	0%
